Test results from PubChem BioAssay AID504376 (National Center for Advancing Translational Sciences (NCATS), 2011).
The source made the active and inactive calls. How the calls were made is not given here.

Assay: Clonogenic survival assay for Identifying a Potential Treatment of Ataxia-Telangiectasia:SAR for Probe
Conditions: ATM-null F2111 fibroblasts, NCS clonogenic survival, 14 d
Source text: NIH Chemical Genomics Center [NCGC] NIH Molecular Libraries Probe Centers Network [MLPCN] MLPCN Grant: MH089030-01 Assay Submitter (PI): Wei Zheng and Yosef Shiloh Ataxia-telangiectasia (A-T) is a devastating and progressive disease for which, there is no cure. Although A-T is a multisystem disease, it is stereotyped characterized by its neurological symptoms such as truncal ataxia, due to cerebellar cortical degeneration of the Purkinje and granule cells. Other symptoms of A-T are telangiectasias (dilated blood vessels), primary immunodeficiency, marked sensitivity to ionizing radiation (IR), chromosomal instability and predisposition to cancer. The underlying genetic cause of A-T is null mutations in the ATM (A-T mutated) gene. ATM is a nuclear serine/threonine kinase that functions as a master regulator of the cellular responses to double strand breaks (DSBs) in the DNA. Upon activation by DSBs, ATM phosphorylates a plethora of downstream targets, including KAP-1 on […]. KAP-1 phosphorylation occurs shortly in response to DSBs and mediates global chromatin relaxation, which facilitates DSB repair. To screen for small molecules that will compensate for the loss of ATM in cells derived from A-T patients, we monitored KAP-1 phosphorylation as a readout for ATM-like activity using an AlphaLISA assay. Active compounds should protect the A-T cells from the damage by NCS treatment and form normal colonies.
ATM null (F2111) cells are treated with various doses of the radiomimetic drug neocarzinostatin (NCS) and plated at densities of 200-5000 cells/[…]. 24 hr later the cells were either treated or not treated with Rottlerin, and 30 min later NCS was added for an additional 30 minutes. Then the medium was replaced with fresh medium and plates were incubated for 14 days until colonies could be visualized. After fourteen days, the cultures are fixed and stained and colonies scored manually. Colony survival in absence of NCS was normalized to 100% survival for each compound concentration.

For `CC(=O)c1c(O)c(C)c(O)c(Cc2c(O)c3c(c(C(=O)/C=C/c4ccccc4)c2O)OC(C)(C)C=C3)c1O`, the survival (at 30 µM, stronger effect = higher value) was 43% (active), the survival (measured here: 10 ng/ml NCS, no compound) was 35% and the survival (measured here: 20 ng/ml NCS, at 30 µM, stronger effect = higher value) was 33%. It also gave a survival (measured here: 40 ng/ml NCS, at 30 µM, stronger effect = higher value) of 15%.
